Reference: the supplement of paper PMC6555819

Experiments:
Assay in all cases: PBM binding z-score (relative to random genomic background probes); higher = stronger binding; sequences stand for … in GC…GCGATTGACAGCGTAGAATGAAGG
[1] = test system: PPARg:RXRa DBDmut IVT, anti-RXR (DBD mutation: RXRa K156A/R161A, NR concentration 270 nM, RXRa partner concentration 90 nM)
Method in brief: (§1)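 The probes on custom Agilent 4×180K protein-binding microarrays were double-stranded, with 34-nt variable regions bearing direct-repeat seeds, single-nucleotide variants, half-site ablations and random human genomic background sequences. Incubation lasted 1 h with ligand-free nuclear receptor dimers in PBS pH 7.4, 2% milk, 0.02% Triton X-100, 1 mM DTT, 0.2 mg/mL BSA and 0.4 mg/ml salmon testes DNA. Antibodies against each partner (one per run) detected bound dimers, and fluorescence scans were regression-normalized. Binding z-scores take the random background probes as reference.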

[2] = test system: PPARg:RXRa IVT, anti-PPARg (NR concentration 270 nM, RXRa partner concentration 90 nM)
Method in brief: as §1

[3] = test system: PPARg DBDmut:RXRa IVT, anti-PPARg (DBD mutation: PPARg1 K132A/R137A, NR concentration 270 nM, RXRa partner concentration 90 nM)
Method in brief: as §1

[4] = test system: PPARg DBDmut IVT, anti-PPARg (DBD mutation: PPARg1 K132A/R137A, NR concentration 270 nM)
Method in brief: as §1

[5] = test system: PPARg homodimer (NR concentration 180 nM)
Method in brief: as §1

[6] = test system: PXR:RXRa (NR concentration 270 nM, RXRa partner concentration 90 nM)
Method in brief: as §1

[7] = test system: PXR homodimer (NR concentration 270 nM)
Method in brief: as §1

[8] = test system: RARa:RXR (NR concentration 270 nM, RXRa partner concentration 90 nM)
Method in brief: as §1

[9] = test system: RARa homodimer (NR concentration 270 nM)
Method in brief: as §1

[10] = test system: RARb:RXRa (NR concentration 270 nM, RXRa partner concentration 90 nM)
Method in brief: as §1

[11] = test system: RARb homodimer (NR concentration 270 nM)
Method in brief: as §1

[12] = test system: RARg:RXRa (NR concentration 270 nM, RXRa partner concentration 90 nM)
Method in brief: as §1

[13] = test system: RARg homodimer (NR concentration 270 nM)
Method in brief: as §1

[14] = test system: RXRa DBDmut IVT, anti-RXR (DBD mutation: RXRa K156A/R161A, NR concentration 90 nM)
Method in brief: as §1

[15] = test system: RXRa homodimer (NR concentration 180 nM)
Method in brief: as §1

[16] = test system: THRa:RXRa (NR concentration 90 nM, RXRa partner concentration 90 nM)
Method in brief: as §1

[17] = test system: THRa homodimer (NR concentration 90 nM)
Method in brief: as §1

[18] = test system: VDR homodimer (NR concentration 270 nM)
Method in brief: as §1

Row | Sequence | PBM binding z-score [1] | PBM binding z-score [2] | PBM binding z-score [3] | PBM binding z-score [4] | PBM binding z-score [5] | PBM binding z-score [6] | PBM binding z-score [7] | PBM binding z-score [8] | PBM binding z-score [9] | PBM binding z-score [10] | PBM binding z-score [11] | PBM binding z-score [12] | PBM binding z-score [13] | PBM binding z-score [14] | PBM binding z-score [15] | PBM binding z-score [16] | PBM binding z-score [17] | PBM binding z-score [18]
1 | ACTTACGGGTCCACGAGGTTATAGCACGCGTATA | 0.0725 | 0.67 | 0.473 | 0.278 | 0.407 | 1.48 | 1.01 | 1.8 | 0.384 | 1.15 | 1.33 | 1.43 | 0.919 | 3.07 | 1.61 | 2.26 | 1.65 | 3.37
2 | AGAATGAGGTTATTAAGCTCAGGGAATTGCGGTC | 2.58 | 1.95 | 0.589 | 0.126 | -0.0657 | 0.757 | -0.286 | 0.948 | -0.655 | 1.09 | 0.163 | 0.737 | 0.334 | 2 | 1.6 | 1.99 | 0.104 | 0.783
3 | TCTGCTAGGTCAGCGATGGTCAGCTAATCTGCTA | 3.18 | 3.05 | -0.711 | -0.258 | 0.723 | 0.17 | -1.61 | 1.31 | -1.26 | 3.33 | 2.71 | 2.89 | 3.88 | 0.156 | 1.25 | 2.4 | -0.062 | -0.739
4 | CAAACTAGGTCATCCAGGACAGTGAATACATTGA | 8.23 | 8.47 | 4.2 | 2.88 | 2.69 | 2.23 | 1.49 | 2.85 | 1.49 | 3.84 | 3.12 | 4.15 | 4.93 | 2.37 | 3.09 | 3.76 | 2.38 | 2.21
5 | TCTGCTAGCTCAGTTGGTCAGCTAACGAGCTGCC | 0.435 | 0.0097 | -0.882 | -0.216 | -1.73 | -0.874 | -1.69 | -0.998 | -2.24 | -0.575 | -1.04 | -0.955 | -0.903 | -0.192 | -1.34 | -1.6 | -1.25 | -1.56
6 | TAGCCTAGATCATGCGGGCCAGTATAGTGTCGGC | 0.553 | 0.672 | -0.852 | -1.76 | -1.53 | -1.41 | -1.04 | -1.57 | -0.691 | -1.2 | -1.16 | -0.937 | -0.627 | -1 | -0.796 | -1.05 | -1.46 | -1.14
7 | TCATATAGGTAAAAGGTGAAAGTGGGTGTGGTAA | 5.36 | 5.24 | 0.898 | 1.26 | 2.63 | 2.31 | 1.28 | 3.5 | 2.39 | 2.22 | 2.35 | 2.16 | 1.01 | 1.87 | 3.15 | 2.07 | 1.12 | 0.877
8 | TCGAGTTGGTCACGGAGGTCACACACGACGGGTA | 0.979 | 2.98 | 0.179 | 0.0233 | 2.35 | 4.79 | 1.32 | 4.55 | 0.63 | 3.84 | 4.47 | 4.77 | 4.81 | 1.32 | 4.92 | 3.77 | 2.24 | 3.52
